This note sets out measurements from PubChem BioAssay (NCATS).

Records with an inconclusive call do not appear. A call without a number means that no potency is given here. Unmarked numbers belong to inactive results. Activity calls are given as the source filed them. The call rests on the fitted dose curve; in most records, active means well fitted inhibition curve with a large enough effect; inconclusive means small, poorly fitted or top-dose-only effect; inactive means flat fitted curve, though single readings scatter.

In this assay the target is Glutathione peroxidase 1 (Homo sapiens) (UniProt P07203). Put plainly: Primary qHTS Assay for Inhibitors of Recombinant Selenoprotein Glutathione Peroxidase 1 (GPX1) (AID 1845191). Further: nearly all actives have a fitted effect of over 65% in size. The settings on record: recombinant GPX1, GR-coupled NADPH fluorescence, 15 min; series mostly up to 48.8 µM; activity, negative = inhibition: at the top concentration. An excerpt: Assay Provider: Elias S.J. Arner MD PhD.
Chain of Glutathione peroxidase 1 (Homo sapiens) (P07203 whole entry, looked up): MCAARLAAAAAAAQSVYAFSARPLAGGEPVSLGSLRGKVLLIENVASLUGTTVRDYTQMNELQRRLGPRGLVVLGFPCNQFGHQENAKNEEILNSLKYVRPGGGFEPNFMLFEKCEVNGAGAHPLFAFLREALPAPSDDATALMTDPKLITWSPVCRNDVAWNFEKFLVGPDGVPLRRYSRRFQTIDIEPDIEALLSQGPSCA
Department of Medical Biochemistry and Biophysics
Karolinska Institutet, Solna, Stockholm, Sweden
Selenoprotein glutathione peroxidases (GPX), like the ubiquitously expressed GPX1 and the ferroptosis modulator GPX4, enact their antioxidant activities by reducing hydroperoxides using glutathione. […] GPX1 and GPX4 inhibitors have thus shown promise as anti-cancer agents. Existing inhibitors are often promiscuous, or modulate GPX activity only indirectly, so novel direct inhibitors identified through screening against GPX1 and GPX4 could be valuable. Here, we developed optimized glutathione reductase (GR)-coupled GPX assays for the biochemical high-throughput screen (HTS) of almost 12,000 compounds with known mechanisms of action. Initial hits were triaged using a GR counter-screen, assessed for isoform specificity using a separate GPX2 assay, and were assessed for general selenocysteine-targeting activity using a thioredoxin reductase (TXNRD1) assay. With this suite of assays, we identified novel GPX1/GPX2- and GPX4-specific inhibitors and can here present a validated pipeline for future discovery research for selenoprotein-targeting agents.
SEQUENCE No. (e.g., 1, 2, 3, etc.); […] (e.g., Cells, Incubation, Reagent, etc.); VALUE; DESCRIPTION.
1; Reagent 1; 3 uL; GPx1 enzyme or no enzyme control in 1536-well, black, solid Greiner assay plate.
2; Compound; 25 nL; Kalypsis pin tool (Wako USA) equipped with a 1536-well pin head.
3; Incubation; 30 min; room temperature.
4; Reagent 2; 1 uL; 10 nM GPX1, 1 mM GSH, 0.5 mM CHP, 0.5 mM NADPH, 100 nM GR, 0.01% BSA substrate
5; Detection; Fluorescence; ViewLux microplate reader, excitation 340 nm and emission 450 nm.
6; Incubation; 15 min; room temperature.
7; Detection; Fluorescence; ViewLux microplate reader, excitation 340 nm and emission 450 nm.
NOTES (numbers refer to Sequence numbers above)
1. 3 uL of 16.66 nM GPX1 and 0.016% BSA in assay buffer (50 mM Tris-HCl, 2 mM EDTA (pH 7.5), 150 mM NaCl) was added to columns 3-48 of 1536-well assay plates using a BioRAPTR Flying Reagent Dispenser (Let's Go Robotics (LGR), Carlsbad, CA). A no-enzyme control (0.01% BSA in TES assay buffer) was added to columns 1-2.
2. 25 nL of test compounds and DMSO controls were added to each well with a pin tool (Kalypsys).
3. The assay plates were incubated for 30 minutes at room temperature.
4. 1 uL of master mix (500 nM glutathione reductase (GR), 5 mM reduced glutathione (GSH), 2.5 mM NADPH in assay buffer) was added. 1 uL of cumene hydroperoxide (CHP) ([2.5 mM] in 50% EtOH) was then added within 5 minutes to initiate the reaction. Final concentrations were: 10 nM GPX1, 1 mM GSH, 0.5 mM CHP, 0.5 mM NADPH, 100 nM GR, 0.01% BSA.
5. Initial fluorescence readout (t=0) at 340/450 nm was measured using a ViewLux multimodal detector (PerkinElmer, Waltham, MA).
7. Endpoint fluorescence readout (t=15) at 340/450 nm was measured 15 min after room temperature incubation.
For orientation: In qHTS, concentration-response curves come from the screen itself.
Take `CN1C[C@H](C(=O)N[C@]2(C)O[C@@]3(O)[C@@H]4CCCN4C(=O)[C@H](Cc4ccccc4)N3C2=O)C[C@@H]2c3cccc4[nH]cc(c34)C[C@H]21`: the Potency entry was “inactive”. With `CCCC(C(=O)OCCN(CC)CC)(c1ccccc1)c1ccccc1`, the “activity, negative = inhibition” value is -12.2%. With `c1ccc2c(c1)CCCC2C1=NCCN1` (stereo not given), the Potency entry is “inactive”. Same read-out and setting: in the case of `CN(C)[C@@H]1C(=O)C(C(N)=O)=C(O)[C@@]2(O)C(=O)C3=C(O)c4c(O)ccc(Cl)c4[C@@H](O)[C@H]3C[C@@H]12` it was “inactive”; in that of `C=CCc1ccccc1OCC(O)CNC(C)C` (stereo not given), “inactive”; in that of `COc1cc(Cc2cnc(N)nc2N)cc(OC)c1OC`, “inactive”.

On to `CCCN(CCC)C(=O)C(CCC(=O)O)NC(=O)c1ccccc1` (stereo not given), for which the Potency result was “inactive”. For the compound `CC(=O)[C@]1(O)Cc2c(O)c3c(c(O)c2[C@@H](O[C@H]2C[C@H](N)[C@H](O)[C@H](C)O2)C1)C(=O)c1ccccc1C3=O`, the Potency entry is “inactive”.

For `CCN(CC)CCCN(c1ccccc1)C1Cc2ccccc2C1`, the Potency result is “inactive”.

With `COc1cc2c(cc1OC)-c1cc(=Nc3c(C)cc(C)cc3C)n(C)c(=O)n1CC2`, the “activity, negative = inhibition” value is -9.03%. As to `COc1cc(C(=O)OCCCN2CCCN(CCCOC(=O)c3cc(OC)c(OC)c(OC)c3)CC2)cc(OC)c1OC`, the Potency entry is “inactive”. On the same count and under the same terms, in the case of `COC(=O)C1=C(C)NC(C)=C(C(=O)OC(C)(C)CN(C)CCC(c2ccccc2)c2ccccc2)C1c1cccc([N+](=O)[O-])c1` (stereo not given) it was “inactive”; in that of `CC(C)(Oc1ccc(CCNC(=O)c2ccc(Cl)cc2)cc1)C(=O)O`, “inactive”.

In the case of `CC(N=C(NC#N)Nc1ccncc1)C(C)(C)C` (stereo not given), the Potency entry was “inactive”. In the case of `C#CCN(C)CCCOc1ccc(Cl)cc1Cl`, the “activity, negative = inhibition” value is -18.5%. For the compound `CNCCCN1c2ccccc2CCc2ccccc21`, the Potency result was “inactive”. Same read-out and setting: the value for `COc1ccc2c(c1OC)C(=O)O[C@@H]2[C@H]1c2c(cc3c(c2OC)OCO3)CCN1C` was “inactive”; that for `NC(=O)N1c2ccccc2C=Cc2ccccc21` was “inactive”; that for `CC(C)(C)c1ccc(C(=O)CCCN2CCC(OC(c3ccccc3)c3ccccc3)CC2)cc1` was “inactive”. With `CCCCCCCC/C=C\CCCCCCCC(=O)NCc1ccc(O)c(OC)c1`, the “activity, negative = inhibition” value is -16.3%. With `NC(Cc1ccc(Cl)cc1)C(=O)O` (stereo not given), the outcome was inactive. `CN(C(=O)CCCOc1ccc2[nH]c(=O)ccc2c1)C1CCCCC1`: the “activity, negative = inhibition” value is 3.86%. Same read-out and setting: the value for `O=C(O)CN(CCOCCOCCN(CC(=O)O)CC(=O)O)CC(=O)O` was -13.3%. On to `COc1ccc(CN(CCN(C)C)c2ccccn2)cc1`, for which the Potency entry was “inactive”. In the case of `CCCCCN(CCCCC)C(=O)C(CCC(=O)O)NC(=O)c1ccc(Cl)c(Cl)c1` (stereo not given), the “activity, negative = inhibition” value was -18.6%.

For the compound `CN(C)CCCN1c2ccccc2Sc2ccc(C(F)(F)F)cc21`, the Potency entry is “inactive”. Still for that read-out and setting: in the case of `CN(C)CCCN1c2ccccc2Sc2ccccc21` it was “inactive”; in that of `CNC1(C)C2CCC(C2)C1(C)C` (stereo not given), “inactive”. For `CCNC(=O)N1CCN(CCCC(c2ccc(F)cc2)c2ccc(F)cc2)CC1`, the outcome was inactive. Consider `Cc1ccc(/C(=C\CN2CCCC2)c2ccccn2)cc1`, for which the Potency result is “inactive”.

For the compound `CN/C(=C\[N+](=O)[O-])NCCSCc1ccc(CN(C)C)o1`, the Potency entry is “inactive”. Consider `C(=C\c1ccccc1)/CN1CCN(C(c2ccccc2)c2ccccc2)CC1`, for which the Potency entry was “inactive”. The same measure, in the same setting: the value for `C[N+](C)(C)CCOC(N)=O` was “inactive”. Turning to `CCc1cccc(N(C)C(N)=Nc2cccc3ccccc23)c1`, the outcome was inactive. As to `CCCN(CCC)CCc1cccc2c1CC(=O)N2`, the Potency entry was “inactive”.

As for `CN1CCN(CC(=O)N2c3ccccc3C(=O)Nc3cccnc32)CC1`, the Potency entry was “inactive”.

Regarding `O=C1NCN(c2ccccc2)C12CCN(CCCC(c1ccc(F)cc1)c1ccc(F)cc1)CC2`, the “activity, negative = inhibition” value is -2.43%. On the same count and under the same terms, the value for `CCN(CC)CCNC(=O)c1ccc(NC(C)=O)cc1` was -1.66%. Consider `COc1ccc(CCN(C)CCCC(C#N)(c2cc(OC)c(OC)c(OC)c2)C(C)C)cc1OC` (stereo not given), for which the Potency result is “inactive”. Take `Cc1nc2c([nH]1)c(=O)n(C)c(=O)n2Cc1ccco1`: the “activity, negative = inhibition” value is 2.5%.
